Assay results published in PubChem BioAssay AID1159580 (chemical genetic matrix, 2015).
Values joined by “and” are separate entries in the source; they are usually repeats but may differ in a detail not shown here. Equal entries are not always repeated. About 2,000 (36%) of roughly 5,500 compounds were called active. About 18% were inconclusive and are not listed. Cut-off read from the data, not from the text of the source: active = normalized growth mostly below about 0.91 (no sharp cut-off); inconclusive = no clear call, values can overlap the other calls; inactive = mostly above about 0.92. Some of the results follow.

Test: chemical genetic growth profiling, strain panel (AID 1159580);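 note: tested at 20 µM; growth read once vehicle control cultures reached saturation at 30 °C; 1 = growth at the plate median or of vehicle wells; lower values mean less growth of the strain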
Conditions: growth OD

Measured: normalized growth

CCN(CC)CCOC(=O)C(c1ccccc1)C1CCCCC1 (configuration not stated)
inactive: S. cerevisiae deletion strains, locus YAL013W, strain DEP1, active compounds read low 1 | S. cerevisiae deletion strains, locus YBR021W, strain FUR4, active compounds read low 1 | S. cerevisiae deletion strains, locus YBR229C, strain ROT2, active compounds read low 1 | S. cerevisiae deletion strains, locus YCL029C, strain bik1, active compounds read low 0.958 | S. cerevisiae deletion strains, locus YDL035C, strain GPR1, active compounds read low 0.999 | S. cerevisiae deletion strains, locus YDL074C, strain BRE1, active compounds read low 0.948 | S. cerevisiae deletion strains, locus YDL101C, strain DUN1, active compounds read low 0.983 | S. cerevisiae deletion strains, locus YDL134C, strain PPH21, active compounds read low 1.01 | S. cerevisiae deletion strains, locus YDL185W, strain tfp1, active compounds read low 0.946 | S. cerevisiae deletion strains, locus YDL192W, strain arf1, active compounds read low 0.971 | S. cerevisiae deletion strains, locus YDR101C, strain arx1, active compounds read low 0.964 | S. cerevisiae deletion strains, locus YDR150W, strain NUM1, active compounds read low 0.989 | S. cerevisiae deletion strains, locus YDR162C, strain NBP2, active compounds read low 0.99 | S. cerevisiae deletion strains, locus YDR318W, strain mcm21, active compounds read low 0.97 | S. cerevisiae deletion strains, locus YDR388W, active compounds read low 0.948 | S. cerevisiae deletion strains, locus YDR502C, strain sam2, active compounds read low 0.998 | S. cerevisiae deletion strains, locus YEL061C, strain CIN8, active compounds read low 0.999 | S. cerevisiae deletion strains, locus YER110C, active compounds read low 0.973 | S. cerevisiae deletion strains, locus YER155C, strain BEM2, active compounds read low 1 | S. cerevisiae deletion strains, locus YER167W, strain BCK2, active compounds read low 1.01 | S. cerevisiae deletion strains, locus YGL078C, strain dbp3, active compounds read low 0.99 | S. cerevisiae deletion strains, locus YGL086W, strain mad1, active compounds read low 1.02 | S. cerevisiae deletion strains, locus YGL248W, strain PDE1, active compounds read low 1.01 | S. cerevisiae deletion strains, locus YGR078C, strain PAC10, active compounds read low 0.966 | S. cerevisiae deletion strains, locus YGR135W, strain pre9, active compounds read low 0.968 | S. cerevisiae deletion strains, locus YGR229C, strain SMI1, active compounds read low 0.972 | S. cerevisiae deletion strains, locus YGR252W, strain gcn5, active compounds read low 1.11 | S. cerevisiae deletion strains, locus YHR030C, strain SLT2, active compounds read low 0.995 and 1.06 | S. cerevisiae deletion strains, locus YHR079C, strain IRE1 (second series), active compounds read low 0.964 | S. cerevisiae deletion strains, locus YHR079C, strain IRE1, active compounds read low 1.04 | S. cerevisiae deletion strains, locus YHR094C, strain hxt1, active compounds read low 0.975 | S. cerevisiae deletion strains, locus YHR129C, strain ARP1, active compounds read low 0.992 | S. cerevisiae deletion strains, locus YHR200W, strain rpn10, active compounds read low 0.975 | S. cerevisiae deletion strains, locus YIL066C, strain RNR3, active compounds read low 0.984 | S. cerevisiae deletion strains, locus YIL073C, strain SPO22, active compounds read low 0.958 | S. cerevisiae deletion strains, locus YIL125W, strain kgd1, active compounds read low 0.986 | S. cerevisiae deletion strains, locus YIR030C, strain dcg1, active compounds read low 0.981 | S. cerevisiae deletion strains, locus YJL095W, strain BCK1, active compounds read low 0.938 and 1.05 | S. cerevisiae deletion strains, locus YJL134W, strain LCB3, active compounds read low 0.998 | S. cerevisiae deletion strains, locus YJL168C, strain set2, active compounds read low 0.966 | S. cerevisiae deletion strains, locus YJL187C, strain SWE1 (second series), active compounds read low 0.969 | S. cerevisiae deletion strains, locus YJR043C, strain POL32, active compounds read low 0.991 | S. cerevisiae deletion strains, locus YJR066W, strain TOR1, active compounds read low 1 | S. cerevisiae deletion strains, locus YJR075W, strain HOC1, active compounds read low 0.954 | S. cerevisiae deletion strains, locus YKL009W, strain mrt4, active compounds read low 0.962 | S. cerevisiae deletion strains, locus YKL068W, active compounds read low 0.978 | S. cerevisiae deletion strains, locus YKL085W, strain MDH1 (second series), active compounds read low 0.97 | S. cerevisiae deletion strains, locus YKL085W, strain MDH1, active compounds read low 0.97 | S. cerevisiae deletion strains, locus YKL190W, strain CNB1, active compounds read low 0.989 | S. cerevisiae deletion strains, locus YKR001C, strain vps1, active compounds read low 0.999 | S. cerevisiae deletion strains, locus YLR039C, strain RIC1, active compounds read low 1.12 | S. cerevisiae deletion strains, locus YLR058C, strain SHM2, active compounds read low 1 | S. cerevisiae deletion strains, locus YLR102C, strain apc9, active compounds read low 0.983 | S. cerevisiae deletion strains, locus YLR113W, strain HOG1, active compounds read low 1.02 | S. cerevisiae deletion strains, locus YLR262C, strain YPT6, active compounds read low 1.12 | S. cerevisiae deletion strains, locus YLR268W, strain sec22, active compounds read low 0.906 | S. cerevisiae deletion strains, locus YLR330W, strain CHS5, active compounds read low 1 | S. cerevisiae deletion strains, locus YLR342W, strain FKS1 (second series), active compounds read low 1.02 | S. cerevisiae deletion strains, locus YLR371W, strain rom2, active compounds read low 0.962 | S. cerevisiae deletion strains, locus YLR418C, strain cdc73, active compounds read low 0.931 | S. cerevisiae deletion strains, locus YML016C, strain PPZ1, active compounds read low 1 | S. cerevisiae deletion strains, locus YML032C, strain rad52, active compounds read low 0.948 | S. cerevisiae deletion strains, locus YML124C, strain tub3, active compounds read low 0.977 | S. cerevisiae deletion strains, locus YMR078C, strain ctf18, active compounds read low 0.949 | S. cerevisiae deletion strains, locus YMR223W, strain ubp8, active compounds read low 1.01 | S. cerevisiae deletion strains, locus YMR263W, strain SAP30, active compounds read low 0.969 | S. cerevisiae deletion strains, locus YMR307W, strain GAS1, active compounds read low 1.23 | S. cerevisiae deletion strains, locus YNL067W, strain RPL9B, active compounds read low 0.965 | S. cerevisiae deletion strains, locus YNL128W, strain TEP1, active compounds read low 0.98 | S. cerevisiae deletion strains, locus YNL153C, strain GIM3, active compounds read low 0.973 | S. cerevisiae deletion strains, locus YNL183C, strain NPR1, active compounds read low 0.983 | S. cerevisiae deletion strains, locus YNL233W, strain BNI4, active compounds read low 0.99 | S. cerevisiae deletion strains, locus YNL250W, strain rad50, active compounds read low 0.992 | S. cerevisiae deletion strains, locus YNL271C, strain bni1, active compounds read low 0.974 | S. cerevisiae deletion strains, locus YNL298W, strain CLA4, active compounds read low 0.969 | S. cerevisiae deletion strains, locus YNL307C, strain MCK1, active compounds read low 0.978 | S. cerevisiae deletion strains, locus YNL322C, strain KRE1, active compounds read low 0.988 | S. cerevisiae deletion strains, locus YNR052C, strain pop2, active compounds read low 0.952 | S. cerevisiae deletion strains, locus YOL006C, strain TOP1, active compounds read low 0.94 | S. cerevisiae deletion strains, locus YOL012C, strain htz1 1.03 | S. cerevisiae deletion strains, locus YOL147C, strain pex11, active compounds read low 0.976 | S. cerevisiae deletion strains, locus YOR061W, strain CKA2, active compounds read low 0.993 | S. cerevisiae deletion strains, locus YOR069W, strain VPS5, active compounds read low 1 | S. cerevisiae deletion strains, locus YOR136W, strain idh2, active compounds read low 0.981 | S. cerevisiae deletion strains, locus YOR144C, strain elg1, active compounds read low 0.981 | S. cerevisiae deletion strains, locus YOR184W, strain ser1, active compounds read low 0.97 | S. cerevisiae deletion strains, locus YOR231W, strain MKK1, active compounds read low 1.04 | S. cerevisiae deletion strains, locus YOR316C, strain cot1, active compounds read low 0.955 | S. cerevisiae deletion strains, locus YPL055C, strain LGE1, active compounds read low 0.959 | S. cerevisiae deletion strains, locus YPL241C, strain CIN2, active compounds read low 1 | S. cerevisiae deletion strains, locus YPL256C, strain CLN2, active compounds read low 1.06 | S. cerevisiae deletion strains, locus YPR119W, strain clb2, active compounds read low 0.964 | S. cerevisiae deletion strains, locus YPR141C, strain kar3, active compounds read low 0.975 | S. cerevisiae deletion strains, locus YPR163C, strain tif3, active compounds read low 0.961 | S. cerevisiae deletion strains, locus YPR167C, strain met16, active compounds read low 0.96 | S. cerevisiae deletion strains, strain wtn01, active compounds read low 0.938 | S. cerevisiae strains, strain wild type, active compounds read low 0.995
